# Assay results published in PubChem BioAssay AID488969 (Vanderbilt High Throughput Screening Facility, 2010).
# Whole data set: some 110,000 compounds, median “z-score” near -0.1, cut for the highest 2% near 2. The sample as a whole holds a higher share of the highest values than the screen did. Active and inactive are the calls of the source.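 Rule for the calls: active = z-score in the third read window above 3 or below -3; inactive = the rest.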
# Biological target: Metabotropic glutamate receptor 8 (Rattus norvegicus) (UniProt P70579)
# Assay: rat mGluR8 modulators via GIRK flux, primary screen, cell-based, thallium flux, HTS (AID 488969)
# Settings: HEK293 rat mGluR8, GIRK (G protein-gated inwardly rectifying potassium channel) thallium flux, FluoZin2; at 10 µM; stronger effect = higher value; submaximal glutamate (EC20) added with thallium
# Sequence of Metabotropic glutamate receptor 8 (Rattus norvegicus) (P70579 whole entry, looked up): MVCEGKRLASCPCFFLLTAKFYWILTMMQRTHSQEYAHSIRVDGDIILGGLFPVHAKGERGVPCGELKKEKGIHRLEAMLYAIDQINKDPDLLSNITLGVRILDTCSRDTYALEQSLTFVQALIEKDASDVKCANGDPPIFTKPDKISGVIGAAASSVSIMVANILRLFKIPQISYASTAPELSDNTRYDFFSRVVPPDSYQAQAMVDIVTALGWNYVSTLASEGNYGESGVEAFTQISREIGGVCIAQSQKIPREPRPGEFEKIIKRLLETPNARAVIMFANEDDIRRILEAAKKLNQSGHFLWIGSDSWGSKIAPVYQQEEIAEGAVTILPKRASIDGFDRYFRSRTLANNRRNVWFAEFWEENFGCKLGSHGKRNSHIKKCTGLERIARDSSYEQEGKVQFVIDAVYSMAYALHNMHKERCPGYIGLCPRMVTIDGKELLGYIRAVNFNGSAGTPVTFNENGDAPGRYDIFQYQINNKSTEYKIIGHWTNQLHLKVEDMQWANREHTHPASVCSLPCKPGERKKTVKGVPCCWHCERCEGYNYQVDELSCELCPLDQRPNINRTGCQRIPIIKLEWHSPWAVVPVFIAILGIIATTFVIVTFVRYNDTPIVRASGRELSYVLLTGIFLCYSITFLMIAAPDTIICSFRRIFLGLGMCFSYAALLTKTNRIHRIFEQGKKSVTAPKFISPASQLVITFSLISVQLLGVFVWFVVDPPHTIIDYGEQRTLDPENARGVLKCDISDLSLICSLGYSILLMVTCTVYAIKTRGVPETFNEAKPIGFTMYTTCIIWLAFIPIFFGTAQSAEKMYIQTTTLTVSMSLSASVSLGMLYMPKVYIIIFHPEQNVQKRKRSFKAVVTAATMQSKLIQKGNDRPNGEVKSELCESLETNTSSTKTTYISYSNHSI
row,SMILES,z-score
1,COc1cccc(CNC(=O)Cn2cc3c(n2)CCCCC3)c1,-0.00462
2,Cc1ccc(/C=N/NC(=O)c2cc3c(ccc4ccccc43)o2)cc1[N+](=O)[O-],-0.185
3,CCN(CC)S(=O)(=O)c1ccc(C(=O)NCc2n[nH]c(=S)n2-c2ccccc2OC)cc1,-0.0139
4,CC(Nc1cc(N2CCCC2)ccc1[N+](=O)[O-])c1ccccc1 (stereo unspecified),-0.624
5,CCOC(=O)/C=C/C(=O)Nc1ccccc1-c1ccccc1NC(=O)/C=C/C(=O)OCC,-0.138
6,COC(=O)c1c(NC(=O)COC(=O)[C@@H](NS(=O)(=O)c2ccc(C)cc2)C(C)C)sc2c1CCC2,2.02
7,Cc1ccccc1/C=c1\s/c(=C\C(=O)C(C)(C)C)[nH]c1=O,5.84 (active)
8,CN(C)c1ccc(C2NCC(CCl)O2)cc1 (stereo unspecified),-0.159
9,Cc1ccc2cccc(NC(=O)C(F)(F)F)c2n1,0.599
10,O=C(c1cccc(-n2cnnn2)c1)N1CC=C(c2ccccc2)CC1,0.39
11,O=C(Cc1ccccc1)N/N=C/c1ccc([N+](=O)[O-])s1,0.543
12,CCCOc1ccc(C(=O)N2CCCC2)cc1OC,-0.411
13,O=C(CSc1ncn[nH]1)Nc1nc(-c2ccccc2)cs1,0.0129
14,CC(=O)c1cccc(NC(=O)CSc2nnc(-c3cccnc3)o2)c1,0.059
15,CCOc1ccc2ccccc2c1/C=N/NC(=O)CNC(=O)Cc1ccccc1,-0.191
16,Cc1ccc(C(=O)Oc2coc(CSc3nnc(NC(=O)C4CC4)s3)cc2=O)cc1C,0.84
17,O=C(NC(=S)N1CCN(Cc2ccc3c(c2)OCO3)CC1)c1ccc(Cl)cc1,15.2 (active)
18,Cc1ccc(Cn2c(SCC(C)C)nc3c2c(=O)[nH]c(=O)n3C)cc1,-0.876
19,COc1cc(/C=C2\SC(c3ccc(C)cc3)=NC2=O)ccc1O,-0.769
20,Cc1cc(Cl)c(S(=O)(=O)Nc2ccc(Cl)cn2)cc1OCC(N)=O,0.203
21,CCCC(=O)Nc1cccc(NC(=S)NC(=O)C(C)Oc2ccc(Cl)cc2Cl)c1 (stereo unspecified),-0.0105
22,COc1cccc(C(=O)Nc2nnc(-c3cccs3)o2)c1,0.124
23,CCOCC(=O)Nc1nc2c(s1)C(=O)CC(C)(C)C2,-0.264
24,CCCCNC(=S)NNC(=O)c1csc(CC)c1,-0.0512

row,SMILES,z-score
1,Fc1cc(Br)ccc1NC(=S)Nc1ccccc1,0.843
2,CC(/C=N/n1c(COc2ccccc2)n[nH]c1=S)=C\c1ccccc1,1.93
3,O=S(=O)(c1ccc(Oc2ccc(Cl)cc2)c(S(=O)(=O)N2CCCCC2)c1)N1CCCCC1,-0.278
4,COCCNC(=O)CCCCCn1c(=S)[nH]c2ccccc2c1=O,1.77
5,CC(=O)NC(Cc1ccccc1C)C(=O)NC1CCN(c2ncccc2[N+](=O)[O-])CC1 (stereo unspecified),-0.207
6,CCCCCCc1cc2cc(C(=O)NCc3ccccc3)c(=N)oc2cc1O,0.891
7,CCN(CC)C(=O)NC(c1ccc(C)c(F)c1)C(Cl)(Cl)Cl (stereo unspecified),-0.501
8,Cn1c(SCc2ccc(Br)cc2)nnc1-c1ccncc1,-0.143
9,CC(C)OCC(O)CCc1n[nH]c(=S)n1-c1ccccc1 (stereo unspecified),-0.224
10,CCOC(=O)c1cc(NC(=O)c2cc(C)on2)cc(C(=O)OCC)c1,-0.369
11,COc1cccc(OCC(=O)NNC(=O)c2ccc(-c3ccccc3)cc2)c1,0.902
12,O=C1N=C(c2ccccc2)S/C1=C\c1cccs1,2.92
13,Cn1nnnc1SCc1nnc(-c2ccccc2Br)o1,0.436
14,CC1CC1C(=O)NCCc1ccc(Cl)cc1 (stereo unspecified),1.05
15,CN1CCC(N(C)C(=S)Nc2ccc(SC(F)F)cc2)CC1,-0.0288
16,O=c1c2c(nc3c(-c4ccccc4)c[nH]n13)CCCC2,3.66 (active)
17,C/C(=N\Nc1ccc([N+](=O)[O-])cc1[N+](=O)[O-])c1ccc(-n2nncc2C(C)(C)C)cc1,-2.37
18,O=C(NC(=S)Nc1ccc2c(c1)OCCO2)c1cccc(Br)c1,0.945
19,CNc1ccc(Br)cc(C(=O)/C=C/c2ccc3c(c2)OCO3)c1=O,0.111
20,CCCN(CCC)C(=S)NC(=O)c1ccc(Cl)cc1Cl,14.4 (active)
21,COc1cc(NC(=O)c2ccc(COc3ccccc3Br)o2)cc(OC)c1OC,-0.932
22,C=CCn1c(SCc2c(C)noc2C)nc2sc3c(c2c1=O)CCCC3,-0.0819
23,O=C(NC1CCc2ccccc21)C1CCN(S(=O)(=O)c2ccc(Cl)cc2)CC1 (stereo unspecified),2.31
24,O=c1[nH]c(CN2CCc3ccccc3C2)nc2ccccc12,0.446

row,SMILES,z-score
1,O=C(COc1ncnc2ccc(Br)cc12)NCc1ccc2c(c1)OCO2,-0.00987
2,O=C1c2ccccc2NC(c2ccco2)N1O (stereo unspecified),-0.422
3,CSc1nc(Sc2cccc(Cl)c2)c2ccccc2n1,0.093
4,Cc1ccc(C(=O)OCC(=O)Nc2sc3c(c2C#N)CCCC3)cc1NC(=O)c1ccco1,2.03
5,COc1cc(CNCCc2c[nH]c3ccccc23)ccc1OCc1ccccc1F,0.911
6,CCOC(=O)Cc1csc(NC(=O)c2ccc(NC(C)=O)cc2)n1,0.627
7,N=C1S/C(=C\c2cn[nH]c2-c2ccc(F)cc2)C(=O)N1c1ccccc1F,0.348
8,COc1ccc2cc(C(=O)OC(C)C)sc(=O)c2c1OC,-0.229
9,Cc1ccc(Cl)c(NC(=S)N(CCCN2CCOCC2)Cc2ccco2)c1,-0.227
10,CCOc1ccc2c(c1)c(N=NC(=N)N)c(O)n2C,-0.224
11,Cc1c(C(=O)OC(C)C)sc(NC(=O)C2CCCO2)c1C(=O)OC(C)C (stereo unspecified),-0.0386
12,Cc1csc(NC(=S)Nc2cccc(Cl)c2)n1,14.7 (active)
13,COc1ccccc1NC(=S)NCCc1ccc(Cl)cc1,3.06 (active)
14,Cc1ccc(/C=N/c2sc3c(c2C#N)CCCCC3)o1,-0.0448
15,COc1ccccc1NC(=O)c1sc2nc(-c3ccco3)ccc2c1N,0.132
16,Nc1ccc(Sc2cnn(-c3ccccc3)c(=O)c2Cl)cc1,-2.01
17,CC(O)c1nc2ccccc2n1C1CCCCC1 (stereo unspecified),6.36 (active)
18,CC(C)=CC(=O)Nc1nnc(C)s1,0.00638
19,COc1ccc(-n2c(C)nc3cc(C(=O)NCc4ccc5c(c4)OCO5)ccc32)cc1,-0.347
20,O=C(C1CCN(S(=O)(=O)N2CCOCC2)CC1)N1CCc2ccccc21,-1.37
21,Cn1c(SCCOc2ccccc2Cl)nnc1-c1cccs1,-0.314
22,CCOc1ccc2c(c1)c(C(C)=O)c(C)n2-c1ccccc1,-1.1
23,CC(=O)c1cccc(NC(=O)COC(=O)c2cccc(N3C(=O)c4ccccc4C3=O)c2)c1,0.155
24,Clc1ccc2c(c1)CCc1cccnc1C2=C1CCNCC1,2.74

row,SMILES,z-score
1,COc1ccc(C(C)=O)cc1CN1C(=O)C(C)N(c2ccc(C)cc2)C1=O (stereo unspecified),-0.0103
2,CCN(CC)CCCn1c(=S)[nH]c2ccc(Cl)cc2c1=O,0.0726
3,O=C(Nc1ccc(CN2CCOCC2)cc1)c1cc2ccccc2o1,0.834
4,CCn1c(CCn2ccnc2C)n[nH]c1=S,0.253
5,C=CCn1c(=N)n(CC(=O)c2ccc(Br)s2)c2ccccc21,-1.22
6,CCOC(=O)c1c(NC(=O)C2C3C=CC(C3)C2C(=O)O)sc2c1CCC(CC)C2 (stereo unspecified),3.71 (active)
7,COc1ccc(NC(=O)[C@H](COCc2ccccc2)NC(=O)OC(C)(C)C)cc1,0.329
8,CCOCCCNc1nc2ccccc2[nH]1,-0.0367
9,O=C(CCCn1c(=S)[nH]c2cc3c(cc2c1=O)OCO3)N1CCN(C2CCCCC2)CC1,-0.008
10,CC(CNC(=O)c1cc(Cl)ccc1[N+](=O)[O-])NC(=O)c1cc(Cl)ccc1[N+](=O)[O-] (stereo unspecified),-0.0709
11,CCOC(=O)c1ccccc1NC(=O)COC,-0.129
12,Cc1ccccc1C(=O)Nc1ccc2nc3n(c(=O)c2c1)CCC3,3.87 (active)
13,CCOCC(=O)Nc1nnc(C2CCCCC2)s1,0.0573
14,Cc1cc2cc(CN(CC3CCCO3)C(=S)Nc3ccccc3)c(=O)[nH]c2cc1C (stereo unspecified),-0.235
15,CSc1ccccc1NC(=O)COc1ccc(Cl)cc1Cl,-0.15
16,Cn1c(=O)c2c(nc(SCC(=O)NCc3ccco3)n2C)n(C)c1=O,0.332
17,CS(=O)(=O)c1ccc(Cl)c(NC(=O)c2cccc(Br)c2)c1,-0.236
18,CCCNC1=C(N(C(C)=O)c2cccc(F)c2)C(=O)c2ccccc2C1=O,-1.55
19,CCc1cc2c(=O)c(Oc3ccccc3)c(C)oc2cc1O,0.432
20,Cc1ccc(S(=O)(=O)NCCCCCC(N)=O)cc1,0.00872
21,O=C(NNC(=O)c1sccc1-n1cccc1)c1cccc(Cl)c1,4.1 (active)
22,CC(=O)Oc1ccc(N(C(C)=O)S(=O)(=O)c2cccs2)cc1,-0.202
23,Cc1ccc(S(=O)(=O)N(C)C)cc1NC(=O)COC(=O)c1ccc2c(c1)OCO2,1.63
24,O=C(COC(=O)CCC1CCCC1)Nc1ccccc1Sc1ccccc1,-0.2

row,SMILES,z-score
1,COc1cc(NC(=O)c2ccccc2)c(OC)cc1NC(=O)CN1CCCCC1,-0.781
2,COCCCNC(=O)/C(=C\c1cccn1C)NC(=O)c1cccs1,0.0671
3,CC1CCN(S(=O)(=O)c2ccc(NC(=O)CN3CCCC(C)C3)cc2)CC1 (stereo unspecified),0.282
4,O=C(/C=C(\O)c1ccc(Cl)cc1)C(=O)NNC(=O)C(O)(c1ccccc1)c1ccccc1,-0.125
5,O=C(CNC(=O)c1cccs1)NC1=NCCS1,0.647
6,Cc1sc(NC(=O)c2sc3nc4c(C)cccc4cc3c2N)c(C#N)c1C,2.37
7,Cc1ccc(CC(=O)N2CCN(c3cccc(C(F)(F)F)c3)CC2)cc1,6.97 (active)
8,COC(=O)c1c(NC(=S)Nc2ccccc2Cl)sc(C)c1C,0.827
9,Cc1sc2ncnc(SC(C)C(=O)N3c4ccccc4Sc4ccccc43)c2c1C (stereo unspecified),2.19
10,CCOC(=O)/C(=C/c1ccc(OC)cc1)NC(=O)c1ccco1,-0.186
11,CC1=CCC(C(=O)O)C(C(=O)Nc2nc3ccc(S(C)(=O)=O)cc3s2)C1 (stereo unspecified),0.387
12,CC(Nc1ccc(Br)cc1)C(=O)N/N=C/c1ccccc1OCc1ccccc1 (stereo unspecified),-0.283
13,Cc1cccc(CN(CC(=O)N/N=C/c2ccco2)S(=O)(=O)c2ccc(Cl)cc2)c1,0.848
14,CCn1c(-c2csc3ccccc23)n[nH]c1=S,-0.273
15,CCn1c(O)c(N=NC(=O)CNC(=O)c2ccco2)c2ccccc21,-0.152
16,Cc1cc(N2CCCCCC2)nc2ccccc12,-0.134
17,CCCCCCc1cc2cc(C(=O)NC)c(=N)oc2cc1O,11.6 (active)
18,CC(=O)Nc1ccc(Oc2cnccn2)cc1,-0.0949
19,CCCCn1c(=N)n(CC(O)COc2cccc(C)c2)c2ccccc21 (stereo unspecified),4.52 (active)
20,CCOC(=O)c1c(NS(=O)(=O)c2ccc(Br)cc2)sc2c1CCC2,16.1 (active)
